Compound activity: PubChem, Paczesny and Yang Labs, IUPUI and University of Michigan
ST2 IL33 inh: inhibitors of human ST2 (IL1RL1) binding to IL-33, primary screen, biochemical, AlphaLISA. AID 1259354, 2018. actives 2.3% (n = 78,000). inhibition, % for hits at 17 µM. Interleukin-1 receptor-like 1 (Homo sapiens), Q01638. AlphaLISA ST2-Fc/biotin-IL-33 interaction, 1 h; in the data active means inhibition above about 30%
Target sequence (Q01638 whole entry, looked up): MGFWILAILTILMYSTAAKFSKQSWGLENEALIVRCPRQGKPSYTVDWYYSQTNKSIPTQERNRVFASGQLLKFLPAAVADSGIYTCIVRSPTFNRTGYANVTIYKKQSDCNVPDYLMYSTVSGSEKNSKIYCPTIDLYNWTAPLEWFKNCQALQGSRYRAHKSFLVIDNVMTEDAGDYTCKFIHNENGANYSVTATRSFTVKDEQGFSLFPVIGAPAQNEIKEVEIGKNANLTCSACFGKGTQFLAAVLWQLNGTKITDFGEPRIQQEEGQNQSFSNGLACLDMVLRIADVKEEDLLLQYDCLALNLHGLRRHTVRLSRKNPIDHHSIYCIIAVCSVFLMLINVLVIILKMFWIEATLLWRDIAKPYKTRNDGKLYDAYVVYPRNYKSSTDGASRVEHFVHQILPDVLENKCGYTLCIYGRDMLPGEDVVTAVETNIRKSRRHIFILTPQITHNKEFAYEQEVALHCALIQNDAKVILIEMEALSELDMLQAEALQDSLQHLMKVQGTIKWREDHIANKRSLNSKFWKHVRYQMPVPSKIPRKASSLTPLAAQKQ
Active calls of the source: *; i = inactive; ! = a repeat was not active. Many of the other results were omitted from the sample, so hits are more common in it than they were.

SMILES	ST2 IL33 inh
CC1(C)O[C@@H]2[C@@H](O1)[C@H](n1cnc3c(N)ncnc31)O[C@@H]2C(=O)O	i
Cc1ccc(C(=O)OCCCCN=C2NS(=O)(=O)c3ccccc32)cc1	i
CNC(=O)C(C)N(C)C(=O)Cc1sc(C)nc1C (centres undefined)	i
CCOc1cc(C=C2C(=O)OC(C)(C(C)(C)C)OC2=O)ccc1OC (centres undefined)	i
Cc1ccc(C)n1-c1ccc(C(=O)O)c(C(=O)O)c1	88%*
CC(C)c1cc(N2CCCC3(CC2)CNC(=O)O3)nc(C(F)(F)F)n1 (centres undefined)	i
O=C1Nc2ccc(Br)cc2/C1=C/c1cccc(F)c1	30%*
O=C(Nc1ccccc1)c1cc2cc(Cl)ccc2oc1=O	i
Cc1nc2c(sc3nc4c(cc32)COC(C)(C)C4)c(=O)[nH]1	i
O=C(O)CCS(=O)(=O)c1ccc(-c2ccc(S(=O)(=O)CCC(=O)O)cc2)cc1	i
O=C(c1ccc2c(c1)ncn2C1CCCCC1)N1CCN(Cc2ccccc2)CC1	i
COc1ccc(-c2nc3c4c5c(sc4ncn3n2)CCCCC5)cc1OC	i
COc1ccccc1C1C(C(=O)Nc2nc3ccccc3s2)=C(C)NC2=C1C(=O)CC(C)(C)C2 (centres undefined)	i
CCN(CC)c1ccc(CNc2ccc3c(c2)ncn3C)cc1	50%*!
COc1ccc(NS(=O)(=O)c2ccc(N=Cc3cc(Br)ccc3O)cc2)nn1	i
Nc1ccc(-c2c3ccccc3nc3cc(N)ccc23)cc1	61%*
O=C(Nc1nc2ccccc2s1)c1ccccc1F	i
O=c1c(O[C@@H]2O[C@H](CO)[C@@H](O)[C@H](O)[C@H]2O[C@@H]2OC[C@@H](O)[C@H](O)[C@H]2O)c(-c2ccc(O)cc2)oc2cc(O)cc(O)c12	i
O=C(Cc1ccccc1)Nc1cccc(N2C(=O)CCC2=O)c1	i
O=C(CCN1Cc2ccccc2OC(c2ccccc2)C1)N1CCCCC1c1nccs1 (centres undefined)	i
Cc1ccnc(CC(C)N(C)C(=O)c2ccc(N3CCN(C)CC3)cc2)c1 (centres undefined)	i
O=C(CN1CCCN(Cc2cccc(Cl)c2)S1(=O)=O)Nc1cccc(Br)c1	i
CC1CCN(c2nc3c(c(=O)n(C)c(=O)n3C)n2Cc2ccccc2Cl)CC1	i
O=C(c1cccc(F)c1)N1CCN(c2ccc(Cl)cc2)CC1	i
CCOC(=O)C1(CCOc2ccccc2)CCN(Cc2cccc(C)n2)CC1	83%*
SMILES	ST2 IL33 inh
COc1ccc(Nc2cc(C)nc(Nc3ccc(NC(=O)c4ccccc4OC)cc3)n2)cc1	39%*
C1=CC[C@H]2CN(c3nncs3)C[C@H]2C1	i
COc1ccc(C2=C/C(=C3/c4ccccc4-c4ncccc43)C(=O)O2)c(OC)c1	31%*
O=C1C(N2CCOCC2)=CC(=NS(=O)(=O)c2ccc(Cl)cc2)c2ccccc21	71%*
Nc1n[nH]c(-c2cccc([N+](=O)[O-])c2)n1	i
CCC(NC(=O)c1occc1C)c1ccc(S(C)(=O)=O)cc1 (centres undefined)	i
CCc1cc(CN(C)Cc2c(F)ccc(C)c2F)on1	i
Brc1c(-c2ccccc2)nc2n1-c1ccccc1C2	44%*
CCCCN1C(=O)C(O)=C(C(C)=O)C1c1ccc(OC)c(OC)c1 (centres undefined)	i
CC(C)COc1ccc(-c2nc3s/c(=C\c4ccco4)c(=O)n3n2)cc1	i
COC(=O)C1C(=O)C2=C(CC1C)NC(C)=C(C(=O)OCCOC(C)C)C2c1cccc(Cl)c1 (centres undefined)	i
COc1ccc(N=Cc2cccc(OC)c2O)c(OC)c1	i
C=CCN(CC=C)C(=O)C(c1ccccc1)c1ccccc1	i
Cc1ccc(-c2cnc3ccccc3n2)cc1[N+](=O)[O-]	i
O=C(Cn1cncn1)N(CC1CCN(C2Cc3ccccc3C2)CC1)CC1CCCO1 (centres undefined)	i
O=C(Nc1ccc([C@@H](O)[C@H]2COCC(=O)N2Cc2ccc(C(F)(F)F)cc2)cc1)c1ccc(F)cc1	i
CCCC(C)C(=O)Nc1ccc(Cl)c(Cl)c1 (centres undefined)	i
CC1CCN(Cc2cc(Cn3ccnc3)c3cccnc3c2O)CC1	51%*
Cc1ccc(S(=O)(=O)Nc2ccccc2-c2ccccc2)cc1	i
C=CCNC(=O)C1CC=CCC1C(=O)NCCc1ccccc1 (centres undefined)	i
Cn1c(=O)c2c(-c3ccccc3)n3ncccc3c2n(C)c1=O	i
CCN1CCc2c(sc(NC(=O)c3ccc(Cl)cc3)c2C(=O)OC)C1	89%*
CN1CCC2(CC1)CN(C(=O)c1cc(-c3ccc(O)cc3)n[nH]1)CCCN2C	i
COc1ccc2c(c1)sc(=NC(=O)CSCC(=O)N1CCc3ccccc31)n2C	i
Cc1ccc(C)c(N2CCN(Cc3ccc(-c4ccccc4[N+](=O)[O-])o3)CC2)c1	38%*
SMILES	ST2 IL33 inh
CCOC(=O)C1CCCN(C2CCN(Cc3nc(CCc4ccccc4)no3)CC2)C1 (centres undefined)	i
O=C(Nc1ccc2c(c1)OCO2)c1cc(-c2ccc3c(c2)OCO3)on1	i
COc1c(-c2ccc(O)c(O)c2)oc2cc(O)cc(O)c2c1=O	i
O=C(NCCCN1CCOCC1)C1CCN(Cc2ccc(Cl)cc2)CC1	i
O=C(Nc1nccs1)C1CCN(S(=O)(=O)c2cccc3cccnc23)CC1	i
CC1(C)OC(=O)C(=CNc2ccc(C(=O)O)cc2)C(=O)O1	i
O=C(Nc1ccc(F)cc1F)c1cc(-c2ccc(Br)cc2)on1	i
Cc1c(C(=O)NC2CCCC2)oc2ccc(S(=O)(=O)N3CC(C)CC(C)C3)cc12 (centres undefined)	i
FC(F)(F)c1ccc2nnc(-c3cccc(I)c3)n2c1	54%*
COc1ccc(N=Cc2c(O)n(-c3ccccc3C)c(=O)c3ccccc23)c(OC)c1	43%*
Nc1nc2n(n1)C(c1ccc(F)cc1)CC(c1ccccc1)N2 (centres undefined)	i
Cc1ccc(N2CN=C3SCC(=O)N3C2)cc1Cl	i
Cn1c(=O)c2c(nc3n(CCCO)c(-c4ccc(F)cc4)cn23)n(C)c1=O	i
CCN1CCc2c(sc(NC(=O)c3ccc(C)c(C)c3)c2C(=O)OC)C1	i
Cn1ccnc1SCC(=O)Nc1ccc(Cl)cc1	i
Brc1ccc(-c2cn3ccccc3n2)s1	i
CC(N)=NS(=O)(=O)c1ccc(Cl)cc1	i
CCOC(=O)C1=C(C)Nc2nc(SC)nn2C1c1ccc(-c2ncc(-c3ccccc3)o2)cc1 (centres undefined)	i
O=c1c2c(n3cnnc3n1Cc1ccccc1)-c1ccccc1CC21CCCC1	i
COc1ccccc1N1CCN(C(=O)c2ccccc2Br)CC1	i
O=C(NC1CC(=O)N(Cc2cccc(F)c2)C1)c1n[nH]c2c1CCCC2 (centres undefined)	i
CC(C)Nc1cc(-c2ccc3c(c2)OCO3)nc(N)n1	i
Oc1c(C=Nc2ccc(Br)cc2)[nH]c2ccc(Br)c(Cl)c12	30%*
